Laboratory results published in PubChem BioAssay AID493005 (National Center for Advancing Translational Sciences (NCATS), 2010).
Among all 340,000 compounds or so, fewer than 10 were called active. Calls come from the whole dose curve; as a rule, active = well fitted inhibition curve with a large enough effect in the main read-out, with a control signal flat (not every such curve was filed as active); inconclusive = small, poorly fitted or top-dose-only effect, or effect the other way, or a change in a side signal; inactive = no such curve, though single readings can be large or run the other way. Not all results are given here.

Target: Tumor susceptibility gene 101 protein (Homo sapiens) (UniProt Q99816)
Experiment: qHTS Assay for Iinhibitors of HIV-1 Budding by Blocking the Interaction of PTAP/TSG101
Details: Fluorescence polarization, FITC-PTAP peptide / Tsg101 binding; series mostly up to 115 µM
Description: NIH Molecular Libraries Probe Production Network [MLPCN] NIH Chemical Genomics Center [NCGC] MLPCN Grant: 1 R03 MH087464-01A1 PI Name: Dr. Eric Freed, NCI NCGC Assay Overview: Stages of the HIV-1 replication cycle, specifically virus assembly and release, provide underexploited targets for the development of novel antiviral inhibitors. The late stages of HIV-1 replication are mediated by the Gag precursor protein, Pr55Gag. Expression of Pr55Gag is both necessary and sufficient for the production of virus-like particles from Gag-expressing cells. The Gag protein hijacks key host proteins involved in endocytic machinery of the host cell to promote endosomal processing and viral budding. The budding process requires a direct interaction between a […] (PTAP) motif in the p6 domain of Gag and the cellular endosomal sorting protein known as Tsg101. In this way, the Gag PTAP motif promotes the host cells to recruit viral particles to the plasma membrane where the new viral particles are released, effectively turning the host cells into viral factories. A fluorescence anisotropy assay has been developed to quantitatively measure the PTAP-Tsg101 interaction which can be used to screen for inhibitors of this interaction.
NCGC Assay Protocol Summary: Two uL of the Tsg101 binding domain in buffer (10 mM HEPES pH 7.5; 0.15 M NaCl, 0.01% Tween 20; 3 mM EDTA;0.1 mM TCEP) was dispensed into Greiner black MB 1536-well plates (final concentration 10 uM). Then, 23 nL of compounds or DMSO were delivered to each well using a pin tool. Finally, 2 uL of a FITC-labeled peptide containing the PTAP motif (1) in the same buffer was dispensed (50 nM final concentration) and the binding was allowed to proceed for 20 min. at r.t. Fluorescent polarization was determined using FITC excitation and polarized emission filters on a Perkin Elmer Viewlux. Keywords: Tsg101, PTAP, Gag, HIV, fluorescent polarization, MLSMR, MLPCN, NIH Roadmap, qHTS, NCGC

Tumor susceptibility gene 101 protein (Homo sapiens), sequence (Q99816 whole entry, looked up): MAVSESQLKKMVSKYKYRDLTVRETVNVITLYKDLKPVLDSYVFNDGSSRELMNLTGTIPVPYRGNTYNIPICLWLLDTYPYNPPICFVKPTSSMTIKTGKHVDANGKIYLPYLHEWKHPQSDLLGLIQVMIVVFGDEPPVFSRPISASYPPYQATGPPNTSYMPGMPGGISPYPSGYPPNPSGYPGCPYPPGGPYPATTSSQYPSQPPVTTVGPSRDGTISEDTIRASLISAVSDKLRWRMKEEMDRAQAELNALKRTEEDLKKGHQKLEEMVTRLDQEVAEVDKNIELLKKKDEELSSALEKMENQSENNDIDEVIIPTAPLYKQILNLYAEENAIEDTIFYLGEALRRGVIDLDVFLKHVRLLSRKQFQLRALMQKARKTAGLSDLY

outcome, inactive:
Cc1nc2ccc(N)nc2nc1C
C/C(=N\NC(=O)OC(C)(C)C)c1ccc[nH]1
O=C(CCN1C(=O)[C@H]2CC=CC[C@H]2C1=O)NCc1nc(-c2ccccc2)no1
CCc1nnc(NC(=O)CSc2nnc(COc3ccc(C#N)cc3)n2-c2ccccc2)s1
CCN(CCn1cccn1)Cc1cn[nH]c1-c1ccc(OC)cc1F
CC1CN(Cc2nc3c(c(=O)n(C)c(=O)n3C)n2Cc2cccc(Cl)c2)CC(C)O1 (stereo not given)
O=C(c1ccc(C(F)(F)F)cc1)C1CCCN(C(=O)c2csnn2)C1 (stereo not given)
CN1CCC(N(C)C(=O)c2ccc(Cl)c(S(=O)(=O)Nc3ccc(Cl)cc3)c2)CC1
O=C(C[C@H]1C/C=C\C[C@@H](NC(=O)OCC2c3ccccc3-c3ccccc32)C(=O)O[C@@H](c2ccccc2)CNC1=O)N[C@H](CO)Cc1ccccc1
COc1cc(/C=C/c2ccc(/C=C/c3cc(OC)c(OC)c(OC)c3)cc2)cc(OC)c1OC
CCOC(=O)c1ccc2[nH]c3c(c2c1)CCCC3NC=O (stereo not given)
CCN1CCN(C(=O)Cn2nc(C)n3c(cc4c(OC)cccc43)c2=O)CC1
O=C(NCc1nnc(SCC(=O)N2CCC(Cc3ccccc3)CC2)o1)c1ccco1
CCN(CC)S(=O)(=O)c1ccc2[nH]c(=O)cc(C(=O)N(C)C3CCS(=O)(=O)C3)c2c1 (stereo not given)
O=C(C1CCCO1)N(c1ccc(F)cc1)C1C=CS(=O)(=O)C1 (stereo not given)
O=C(NCc1ccccc1)c1cccc(NC(=O)C2CCCCC2)c1
c1ccc(-c2nccc(-c3ccc(-n4cnc5ccccc54)cc3)n2)nc1
CCC(C)Sc1nc(C)nc2c1c(=O)n(C)c(=O)n2C (stereo not given)
CCN(CC)C(=O)CSc1nc2ccccc2n1CC(=O)N1CCN(c2ccccc2OC)CC1
CCOc1ccccc1NC(=S)C(=C([O-])c1ccc2c(c1)OCCO2)[n+]1ccc(CC)cc1
O=C(CSc1nnc(-c2cccs2)n1Cc1ccco1)c1ccc2c(c1)OCO2
COC(=O)c1ccc(NC(=O)CSc2nncc3ccc(OC)c(OC)c23)cc1
Cc1noc(C)c1C(=O)NCCc1ccc(S(N)(=O)=O)cc1
O=C(CN1CCN(c2ccc(O)cc2)CC1)Nc1ccc(-c2ccccc2)cc1
CCN(C(=O)COC(=O)c1c(C)nn(-c2ccccc2)c1Cl)c1c(N)n(Cc2ccccc2)c(=O)[nH]c1=O
COc1cccc(-c2nn(-c3ccccc3)cc2/C=C(\C#N)C(=O)NCCCn2ccnc2)c1
Nc1c(-c2cccc(Cl)c2)cnn1-c1cccc([N+](=O)[O-])c1
COc1ccc(CN2C(=O)CC(Cc3ccc(C)cc3)C2=O)cc1OC (stereo not given)
C/C(=N\N=C(N)N)c1ccc(Cl)cc1
CC(C)Oc1ccc(C2NC(=O)NC2=O)cc1 (stereo not given)
COC(=O)C1(S(=O)(=O)C2(C(=O)OC)CCCC2)CCCC1
C=CCOC(=O)C1=C(C)N=C2SCCC(=O)N2C1/C=C/c1ccccc1OC (stereo not given)
Cc1ccc(N(C(=O)CC2NC(=O)NC2=O)C2(C(=O)NC3CCCC3)CCCCC2)cc1 (stereo not given)
O=S(=O)(NCCS(=O)(=O)N1CCN(c2ccccc2)CC1)c1ccc(F)cc1
Fc1ccc(-n2c(Cc3ccccc3)nnc2SCc2nc(-c3ccc(Cl)cc3)no2)cc1
N/C(=N\OC(=O)CCc1ccccc1)c1ccc(Cl)cc1
O=C(CN1CCN(Cc2ccccc2)CC1)NC(c1ccccc1)c1ccccc1
O=C(O)c1[nH]c2ccccc2c1C(c1cccc(O)c1)c1c(C(=O)O)[nH]c2ccccc12
COCCCNCC(=O)Nc1sc(C)c(C)c1C(=O)OC
CCn1c(SCC(=O)NC2=NCCS2)nnc1C(C)NC(=O)c1ccccc1F (stereo not given)
Cc1ncc([N+](=O)[O-])n1CCOC(=O)c1ccc(Br)cc1
CC(C)(C)C(=O)Nc1cccc(-c2ccc[nH]2)n1
O=C(C/C(=N\NC(=O)c1ccccc1Br)C(F)(F)F)c1cccs1
COC(=O)[C@@]12CCCN1[C@H](c1ccc(-c3ccc(F)cc3)c(OC)c1)[C@H]1C(=O)N(C)C(=O)[C@H]12
C=C1c2c(Cl)ccc(O)c2C(O)=C2C(=O)[C@]3(O)C(O)=C(C(N)=O)C(=O)[C@@H](N(C)C)[C@@H]3[C@@H](O)C12 (stereo not given in full)
Cc1ccc(C)c(OCCC(=O)OCC(=O)NC(=O)NCc2ccccc2)c1
COc1ccc(NC(=O)CSc2ccc(-c3ccco3)nn2)c(OC)c1
COC(=O)[C@]1(C)CCC[C@@]2(C)C3CC[C@]4(OC(C)=O)C[C@@]3(CCC21)CC4=NO (stereo not given in full)
COc1ccc(C(=O)CCc2ccccc2O)c(OC)c1
Cc1ccc(CNC(=O)CCC(=O)N2CC(C)Sc3ccccc32)cc1 (stereo not given)
Cc1cc(C)cc(NC(=O)N2CCC(NC(=O)c3ccc(F)cc3)CC2)c1
Cc1ccc(CCCOC(=O)C[N+]2(C)CCCCC2)cc1
Cc1noc(C)c1S(=O)(=O)N1CCCC(C(=O)Nc2nccs2)C1 (stereo not given)
CCCCNC1(C#N)CCN(Cc2ccccc2)CC1
O=C(NNC(=S)NCCCN1CCOCC1)c1ccncc1
CCOc1cc(CN2CCCC(CO)(Cc3ccc(F)cc3F)C2)ccc1OC (stereo not given)
Cc1ccc2c(C)c(C(=O)N(C)CCC3CCCCO3)oc2c1C (stereo not given)
CN(C)C(=O)c1ccc2c(c1)C1C3CCC(C3)C1C(c1ccccc1)N2 (stereo not given)
O=C(CCC1CCCC1)N=C1SC2CS(=O)(=O)CC2N1Cc1ccccc1 (stereo not given)
Cc1ccc(CN(N=Nc2nonc2N)c2nonc2N)c(C)c1
Cc1ccc(C(=O)O)cc1N1C(=O)CCCC1=O
Cc1ccc(CN2CCN(c3ccccc3Cl)CC2)o1
CCCC(=O)Nc1nnc(CC(=O)OCC)s1
COc1ccc(CCNCc2c(-c3ccccc3)n(C)c3ccccc23)cc1
COc1ccc(F)cc1S(=O)(=O)N1CCCCC1
O=[N+]([O-])c1ccc(C=Nc2ccc(Cl)cc2Cl)s1
CCOC(=O)c1nnn(-c2nonc2-n2cccc2)c1CN1CCC(C(=O)OCC)CC1
C=CCc1cccc2cc(C(=O)Nc3ccc(NC(C)=O)cc3)c(=O)oc12
CCOC(=O)[C@@H]1[C@H]2COc3cc(OC)ccc3[C@H]2N2C(=O)N(c3ccc(F)cc3)C(=O)[C@]12C
O=C(Cc1ccccc1)Nc1c(Cl)ccc2nsnc12
CC(=O)c1ccc(NC(=O)C2CC(=O)Nc3nc4ccccc4n32)cc1 (stereo not given)
CCOc1ccc(NC(=O)C/C(C)=N/NC(=O)Cc2cccs2)cc1
CN(CC(=O)NCCN1CCOCC1)S(=O)(=O)c1ccc(F)cc1
C/C(=N\NC(=O)CCn1nc(C)cc1C)C(C)(C)C
O=C(Cc1ccc(NC(=O)C2CCCN(C(=O)CCc3ccccc3)C2)cc1)Nc1ccc(C(=O)N2CCOCC2)cc1 (stereo not given)
COc1ccc(-c2nc3c(s2)CCc2onc(-c4ccc(OC)cc4)c2-3)cc1
CC(=O)Nc1ccc(S(=O)(=O)N(CCc2ccccc2)CC(=O)N/N=C/c2ccc(C(=O)O)cc2)cc1
COc1cc(Cl)ccc1OCc1cc(C(=O)N(C)CCc2c(C)n[nH]c2C)no1
CC(C)C[C@H](NC(=O)C1CC(=O)N(c2ccc3c(c2)OCCO3)C1)C(=O)NC1CCCC1 (stereo not given in full)
COc1ccc(Cl)cc1NC(=O)CN(C)C(=O)CCCc1c[nH]c2ccccc12
CC(C)CC(CC(C)C)=NNC(=O)c1ccc(CSc2nncn2C)cc1
O=C(c1cc(-c2ccco2)nc2ccccc12)N(Cc1nnc(-c2ccc(Cl)cc2)o1)C1CC1
CN(CC(=O)Nc1ccc(Cl)c(C(F)(F)F)c1)C(=O)CCC(=O)c1ccccc1
Cn1ncc(N2CCN(S(=O)(=O)c3ccc(Br)cc3)CC2)c(Cl)c1=O
CC(C)OP(=O)(OC(C)C)C(Nc1ccccc1)c1cccc([N+](=O)[O-])c1 (stereo not given)
CC(=O)N(c1ccc2oc(=O)sc2c1)S(=O)(=O)c1ccc(C)cc1
Clc1ccc(C[n+]2cc(-c3ccc(Cl)cc3)n3c2CCC3)cc1
COC(=O)[C@@H]1C[C@@]2(O)[C@@H](O)[C@@H](O)[C@@H](O)C[C@H]2N1Cc1ccc(C)s1
COc1ccccc1NS(=O)(=O)c1ccc(C)c(C(=O)NNC(=O)c2csc(N3CCOCC3)n2)c1
CC(=O)OC1CCC2C3CCC4=C(CC(F)C(=O)C4)C3CCC12C (stereo not given)
Cc1ccc(S(=O)(=O)N2CCCC2C(=O)NCc2ccco2)cc1 (stereo not given)
CS(=O)(=O)N1CCCC(C(=O)N2CCOCC2)C1 (stereo not given)
CCCN1C(=O)C(NC(C)=O)c2cc(OC)ccc21 (stereo not given)
O=C(NC1CCCC1)C(c1ccc(N2CCOCC2)cc1)N(C(=O)c1ccco1)c1ccccc1F (stereo not given)
O=C(Nc1ccccc1-c1nnn(CC(=O)N2CCCc3ccccc32)n1)c1cccc(Cl)c1
CC(C)C(O)C1CCN(Cc2nc(Cc3ccccc3Cl)no2)CC1 (stereo not given)
O=C(Nc1ccc2c(c1)nc1n2CCCCC1)c1cc(S(=O)(=O)N2CCOCC2)ccc1Cl
C=CCn1c(COc2ccc(F)cc2)nnc1SCC(=O)Nc1cccc(S(N)(=O)=O)c1
CCc1c(O)nc(SCC(=O)Nc2ccccc2)n(C(C)CC)c1=O (stereo not given)
COc1cc(OC)cc(C(=O)NNC(=O)Cc2cccs2)c1
